Results taken from PubChem BioAssay (NCI).
This is part of a sample that, as a whole, favours compounds with a hit. Of some 83,000 tested, about 20% had one in any assay.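 Results are percent growth after 48 hours of single-concentration exposure. 100 means growth as in untreated cells, lower positive values show inhibition; negative values down to -100 show cell death.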 Unmarked numbers belong to inactive results. Calls of active or inactive are those of the source. The calls were made as follows: active = growth percent below 10; inactive = the rest.

Key:
Test in all cases: NCI-60 one-dose screen, 48 h (100 = growth as untreated, 0 = no growth, -100 = all killed)
Conditions in all cases: 10 µM unless noted
[1] = test system: NCI-H23 lung
[2] = test system: NCI-H226 lung
[3] = test system: NCI-H322M lung
[4] = test system: HOP-62 NSCLC
[5] = test system: NCI-H460 lung
[6] = test system: HOP-92 NSCLC
[7] = test system: A549/ATCC NSCLC
[8] = test system: 786-0 renal
[9] = test system: COLO 205 colon
[10] = test system: DU-145 prostate
[11] = test system: K-562 leukemia
[12] = test system: MALME-3M melanoma
[13] = test system: MDA-MB-231 breast
[14] = test system: RXF 393 renal
[15] = test system: SF-268 CNS
[16] = test system: SF-295 CNS
[17] = test system: SF-539 CNS
[18] = test system: UACC-257 melanoma
[19] = test system: M14 melanoma
[20] = test system: NCI-H522 lung

Structure (SMILES) | growth [1] | growth [2] | growth [3] | growth [4] | growth [5] | growth [6] | growth [7] | growth [8] | growth [9] | growth [10] | growth [11] | growth [12] | growth [13] | growth [14] | growth [15] | growth [16] | growth [17] | growth [18] | growth [19] | growth [20]
COc1ccc2c(c1)c(-c1nc(-c3cn(C)c4ncccc34)cs1)cn2CCN1CCOCC1 | 40.2% | 43% | 62.3% | 12.5% | 23.9% | 31.3% | 30.5% | 44.4% | 33.2% | 36.3% | 9.83% (active) | 71.5% | 56.8% | 56.7% | 48.4% | 49.3% | 48% | 93.2% | 31.9% | –
O=C(CCCC1CCCCC1)OCC(Cl)(Cl)Cl | 94.3% | 99% | 104% | 98.7% | 101% | 77.5% | 107% | 102% | 101% | 105% | 99.8% | 102% | 116% | 114% | 97.1% | 102% | 104% | 109% | 105% | –
O=C(CC1(O)C(=O)N(Cc2ccccc2)c2ccc(Cl)cc21)c1ccc(C(=O)NCC2CCC3(CC2)OOC2(CCCCC2)OO3)cc1 (stereo not drawn) | – | – | – | -65.3% (active) | – | – | – | – | – | – | – | – | – | – | – | – | – | – | – | –
O=C(CC1(O)C(=O)Nc2ccccc21)c1ccc(C(=O)NCC2CCC3(CC2)OOC2(CCCCC2)OO3)cc1 (stereo not drawn) | – | – | – | 63.8% | – | – | – | – | – | – | – | – | – | – | – | – | – | – | – | –
C#Cc1ccc2c(c1)C(c1ccccc1F)=NCC(=O)N2C | 57.8% | 73.1% | – | 48.3% | 18.9% | 73.2% | 47.9% | 63.4% | 18.4% | 69.9% | 16.7% | 76.7% | 50.6% | 73.8% | 56.3% | 35.6% | 53% | 67.1% | 16.9% | 8.61% (active)
CN1CC(=O)N(O)C1(C)c1cccnc1 (stereo not drawn) | 104% | 94.7% | – | – | 105% | 116% | 101% | 99.5% | 111% | 115% | 99.4% | 102% | 113% | 106% | 106% | 96.4% | 98.3% | 98.9% | 105% | 95.2%
CCCCCCCOC(C(=O)OCCN(CC)CC)(c1ccccc1)c1ccccc1 | 87.7% | 96.4% | – | 89.6% | 84.4% | 67.6% | 90.8% | 65.8% | 95.3% | 86.9% | 56.6% | 100% | 82.5% | 92.4% | 87.9% | 123% | 96.9% | – | 90.5% | 73.4%
CCCCCCCC[N+](C)(CCCCCCCC)CCCCCCCC | -97% (active) | -86.2% (active) | – | -92.2% (active) | -100% (active) | -70% (active) | -100% (active) | -95.7% (active) | -60.7% (active) | -100% (active) | 86.9% | -91.7% (active) | -87% (active) | -100% (active) | -100% (active) | -94.8% (active) | -100% (active) | -95.2% (active) | -94.1% (active) | -99.9% (active)
CC[C@H](C)[C@H](NC(=O)[C@H]1CCCCN1C)C(=O)N(C)[C@H](C[C@@H](OC(C)=O)c1cccc(C(=O)N[C@@H](Cc2ccccc2)C[C@H](C)C(=O)O)n1)C(C)C | 24.3% | 19.7% | – | 1.64% (active) | 7.49% (active) | 37% | 11.4% | 23.1% | -66.1% (active) | -16.1% (active) | 7.77% (active) | 64.1% | -0.17% (active) | 31.2% | 18% | 2.98% (active) | -10.7% (active) | 47.9% | 10% | -12.8% (active)
COc1cc2c(cc1OCCCCn1c(-c3cccs3)nc3ccccc31)N=C[C@@H]1CCCN1C2=O | -37.9% (active) | -34.7% (active) | – | – | -4.31% (active) | -64.6% (active) | -7.19% (active) | 1.78% (active) | -73.5% (active) | 10.7% | -26.7% (active) | -77% (active) | -18.6% (active) | -60.4% (active) | -7.58% (active) | -8% (active) | -25.3% (active) | – | -46.2% (active) | -27.4% (active)
c1cnc2[nH]cc(-c3csc(-c4cn(CCCCN5CCOCC5)c5ccccc45)n3)c2c1 | 81.1% | 72.4% | – | 52.8% | 31.4% | 32% | 56.9% | 54% | -77.6% (active) | 70% | -38.7% (active) | -25% (active) | 32.8% | 53.7% | 49.7% | 53.9% | 80.8% | 67.8% | -49.9% (active) | 49.1%
COc1ccc(Nc2ccnc3cc(Cl)ccc23)cc1CN(CCCl)CCCl | -46.7% (active) | 22.9% | – | -38.8% (active) | -18.2% (active) | -39% (active) | 1.03% (active) | -53.3% (active) | -37.1% (active) | -26.4% (active) | 0.691% (active) | -85.3% (active) | 0.96% (active) | -72.3% (active) | -29.3% (active) | -24.8% (active) | -75.8% (active) | -39.1% (active) | -58.4% (active) | -47.6% (active)
O=C(O)c1ccc([S-])cc1.[Au+].c1ccc(CN2[CH-]N(Cc3ccccc3)C(c3ccccc3)=C2c2ccccc2)cc1 | -64.8% (active) | 3.42% (active) | – | -28% (active) | -29% (active) | -45% (active) | 3.5% (active) | -70.3% (active) | -66.5% (active) | -47.2% (active) | -16.9% (active) | -68.6% (active) | -62.5% (active) | -88.9% (active) | -42.7% (active) | – | -1.4% (active) | -19.1% (active) | -48.1% (active) | -44.9% (active)
C[C@@H]1O[C@@H](O[C@H]2C[C@@H](O)[C@]3(CO)C4C(CC[C@]3(O)C2)[C@@]2(O)CC[C@H](C3=CC(=O)OC3)[C@@]2(C)C[C@H]4O)[C@H](O)[C@H](O)[C@H]1O (stereo partly drawn) | -67.1% (active) | -72.3% (active) | – | -99.5% (active) | -75.9% (active) | -0.733% (active) | -91.4% (active) | -95.3% (active) | -84.2% (active) | -94.4% (active) | -22.4% (active) | -31% (active) | -22.5% (active) | -26.6% (active) | -91.7% (active) | -51.5% (active) | -80.1% (active) | -91.7% (active) | -86.2% (active) | -54.4% (active)
COC(=O)[C@@H](C)C[C@H](Cc1ccccc1)NC(=O)c1cccc([C@@H](C[C@H](C(C)C)N(C)C(=O)[C@@H](NC(=O)[C@H]2CCCCN2C)C(C)C)OC(C)=O)n1 | 38.9% | 68.1% | – | 23.2% | 7.05% (active) | 53.7% | 14.2% | 14.4% | -54.5% (active) | 10.5% | 7.86% (active) | 77.9% | -4.66% (active) | 46.1% | 30.8% | 6.28% (active) | 2.03% (active) | 49.7% | -10.9% (active) | -22.2% (active)
COc1cc(C=C2c3ccccc3C(=O)c3ccccc32)ccc1OCCCCOc1cc2c(cc1OC)C(=O)N1CCCC1C=N2 (stereo not drawn) | -52.7% (active) | -66.4% (active) | – | -62.5% (active) | -77% (active) | -59.4% (active) | -37.8% (active) | -100% (active) | -93.9% (active) | -92.7% (active) | -15.4% (active) | -28.8% (active) | -23.7% (active) | – | -59.9% (active) | -42.2% (active) | -70.9% (active) | -73.3% (active) | -66.7% (active) | -53.1% (active)
COC(=O)[C@@H](C)C[C@H](Cc1cn(C)c2ccccc12)NC(=O)c1csc([C@@H](C[C@H](C(C)C)N(C)C(=O)[C@@H](NC(=O)[C@H]2CCCCN2C)C(C)C)OC(C)=O)n1 | 31.9% | 18% | – | 7.44% (active) | 7.12% (active) | 25.7% | 15.3% | 6.49% (active) | -58.9% (active) | 12.4% | 6.65% (active) | 50.4% | 5.09% (active) | – | 16.6% | -0.0499% (active) | -8.57% (active) | – | -10.2% (active) | -7.69% (active)
C#C[C@]1(OC(=O)CCCCCC)CC[C@H]2[C@@H]3CCC4=CC(=O)CC[C@@H]4[C@H]3CC[C@@]21C | 19% | 54.8% | – | 35.5% | 21.2% | 58.6% | 46.1% | 56.5% | 29.3% | 72.1% | 20.7% | 77.1% | 59.7% | 58.8% | 50.7% | 32.2% | 47.9% | 55% | 25.6% | 20.5%
